# In PubChem BioAssay (NCI):
# The panel holds about 83,000 compounds, 20% with a hit somewhere; the sample as a whole holds those more often.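 Note: values are percent growth. 100 is the growth of untreated cells, values between 100 and 0 indicate rising inhibition; between -100 and 0 indicates cell death.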 Active and inactive are the calls of the source. How the source made its calls: active means growth percent below 10; inactive means the rest.
# Tested on: KM12 colon
# Assay: NCI-60 one-dose screen, 48 h (100 = growth as untreated, 0 = no growth, -100 = all killed)
# Conditions: 10 µM unless noted
row,Structure (SMILES),growth
1,CC(=O)Nc1c(Cl)cc2c(c1Cl)Cc1ccccc1-2,97.2% (inactive)
2,Clc1ccc(C2c3ccccc3-c3nccn32)c(Cl)c1 (stereo not given),79.2% (inactive)
3,Cc1ccccc1NC(=O)N/C(N)=N/c1nc2ccccc2s1,14.9% (inactive)
4,O=[N+]([O-])c1cc([N+](=O)[O-])c(N2CCCC2)cc1NN=C(c1ccc(O)cc1)c1ccc(O)cc1,85.7% (inactive)
5,CCCCc1ccc(C(N)=O)nc1,100% (inactive)
6,O=C(c1ccc(N2CCOCC2)cc1[N+](=O)[O-])N1CCOCC1,121% (inactive)
7,Cc1cc(C)c(C(=O)c2cccs2)c(C)c1,110% (inactive)
8,CC(C)N(Cc1ccccc1)c1c(Cl)ssc1=O,106% (inactive)
9,c1ccc(-c2oc(-c3ccccc3)c3ccccc23)cc1,105% (inactive)
10,N#Cc1c(-c2ccccc2)cc(-c2ccccc2)n(CC(=O)O)c1=O,41.3% (inactive)
11,Oc1c(N=Nc2nn[nH]n2)ccc2ccccc12,80.1% (inactive)
12,CCOC(=O)C(C(=O)OCC)C1CCCCC1,105% (inactive)
13,CNCCCn1c2c(c3ccc(F)cc3c1=O)C(=O)c1cc(OC)cnc1-2,-0.739% (active)
14,O=C1NC(=O)/C(=C/c2ccc(Cl)cc2Cl)N1,103% (inactive)
15,Nc1c(C(=O)Nc2cccc(Cl)c2)sc2nc3c(cc12)C(O)CCC3 (stereo not given),26.9% (inactive)
16,CCN(CC)CCCCCCCNc1c2ccc(Cl)cc2nc2ccc(OC)cc12,-37.2% (active)
17,Cn1c(N2N=C(c3ccc(Cl)cc3)CC2c2ccccc2)nc(-c2ccccc2)c(C#N)c1=O (stereo not given),78.3% (inactive)
18,C[C@H]1C(=O)N2c3ccccc3[C@@]3(O)C[C@@H](n4cnc5ccccc5c4=O)C(=O)N1[C@@H]23,113% (inactive)
19,O=C1/C(=C\c2coc3ccccc3c2=O)c2ccccc2N1c1c(Cl)cccc1Cl,27.1% (inactive)
20,Oc1c(Cl)cc(Cl)c(Cl)c1Cc1c(O)c(Cl)cc(Cl)c1Cl,8.09% (active)

row,Structure (SMILES),growth
1,COc1ccc(C2=NN(C(N)=S)C(c3ccc4c(c3)OCO4)C2)cc1 (stereo not given),2.57% (active)
2,CC[C@H]1CN2CCc3cc(OC)c(OC)cc3C2C[C@@H]1CC1NCCc2cc(OC)c(OC)cc21 (stereo not given in full),-37.2% (active)
3,COc1cccc(C2=NN(C(C)=O)C(c3cc(OC)c(OC)c(OC)c3)C2)c1 (stereo not given),35.9% (inactive)
4,CC(=O)O[C@H]1CC[C@@]2(C)C(=CC[C@@H]3[C@@H]2CC[C@]2(C)C(c4cccnc4)=CC[C@@H]32)C1,53.7% (inactive)
5,Cc1cc2c(cc1C)[n+](Cc1ccc3ccccc3c1)cn2Cc1ccc2ccccc2c1,-85.3% (active)
6,N/C(=N\C(N)=N\c1nc2ccccc2s1)c1ccnc(Cl)c1,32% (inactive)
7,CC(=O)OC1Oc2cc(C)c(C)cc2-c2oc(=O)c(-c3ccccc3)cc21 (stereo not given),7.26% (active)
8,O=C(N/N=C/c1cccc(O)c1O)c1ccccc1,25.9% (inactive)
9,CN[C@@H]1C(OC2[C@H](O[C@H]3[C@H](O)[C@@H](O)[C@H](N=C(N)N)[C@@H](O)[C@@H]3N=C(N)N)OC(C)[C@]2(O)CO)OC(CO)C(O)C1O (stereo not given in full),110% (inactive)
10,CN(C)c1ccc(-c2nc3ncc(Br)cc3o2)cc1,113% (inactive)
11,O=C(C(=O)N1CCOCC1)c1cn(CCCn2cc(C(=O)C(=O)N3CCOCC3)c3ccccc32)c2ccccc12,110% (inactive)
12,C[N+]1(C)C2CC[C@@H]1CC(OC(=O)C(O)c1ccccc1)C2 (stereo not given in full),109% (inactive)
13,Cn1ccnc1C(=O)/C=C/c1ccc(C(=O)Nc2nc3ccccc3[nH]2)cc1,14.4% (inactive)
14,COc1ccc(/C=C2\CCc3ccccc3C2=O)cc1,44.6% (inactive)
15,CCSc1nc(Nc2ccc(S(=O)(=O)Nc3ccon3)cc2)c(C#N)c(-c2cccc(Br)c2)n1,95.1% (inactive)
16,COc1ccc(C2CC(c3ccc4c(c3)OCO4)=NN2C=O)cc1 (stereo not given),105% (inactive)
17,CSc1nc2nc3c(c(-c4ccc(C)cc4)c2c(=O)[nH]1)CN(C)C/C3=C\c1ccc(C)cc1,101% (inactive)
18,O=c1oc2c(cc1-c1ccc([N+](=O)[O-])cc1)C(O)Oc1ccccc1-2 (stereo not given),95.4% (inactive)
19,COc1ccccc1-n1c(-c2ccc(O)cc2C)cn2c3c(=O)[nH]c(=O)n(C)c3nc12,103% (inactive)
20,CCOc1cc(/C=C/C(=O)CC(=O)/C=C/c2ccc(OC(=O)CNCCN(CC)CC)c(OCC)c2)ccc1OC(=O)CNCCN(CC)CC,-60.2% (active)
